The record followed here is PubChem BioAssay AID2685 (National Center for Advancing Translational Sciences (NCATS), 2010).

Values joined by “and” are separate entries in the source; they are usually repeats but may differ in a detail not shown here. Equal entries are not always repeated. About 2,100 (0.66%) of roughly 320,000 compounds were called active. Another 53% or so got no clear call; they are omitted. The call rests on the fitted dose curve; in most records, active means well fitted inhibition curve with a large enough effect in the signal ratio, with a control signal flat (not every such curve was filed as active); inconclusive means small, poorly fitted or top-dose-only effect, or effect the other way, or a change in a side signal; inactive means flat fitted curve, though single readings scatter; the % refers to the signal ratio. Only a selection was taken, and actives are over-represented in it overall.
Potency means the concentration at half of the fitted maximal effect.

This assay can be described thus: qHTS Assay for Lipid Storage Modulators in Drosophila S3 Cells.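 On cell number change: cells counted by Cell Tracker Red CMTPX staining in the red channel.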 The conditions noted are these: BODIPY lipid droplet fluorescence, 18-24 h, cells fed with added oleic acid; cell number change: measured here: cell count max response; series mostly up to 46.1 µM. The gist of the method:
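Laser-scanning cytometry quantifies lipid droplet accumulation (500–530 nm total intensity; droplet/cell object ratio) in oleic acid-fed (400 uM added) Drosophila S3 cells treated with a concentration series. 20 uM Triacsin C defined 100% inhibition.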
(In qHTS, concentration-response curves come from the screen itself.)
On to `CCCCC(CC)C(=O)Nc1ccc(Nc2ccccc2)cc1` (configuration not stated), for which the Potency result is “inactive” and the cell number change is -8.16%.

For `COc1ccc(N2C(=O)CC(N3CCN(c4cccc(Cl)c4)CC3)C2=O)cc1` (configuration not stated), the Potency result is “inactive” and the cell number change is -1.05%.

On to `CC1CC(NC(=O)c2cc3c(=O)n4ccccc4nc3n2C)CC(C)(C)C1` (configuration not stated), for which the Potency was 18.4 µM (active) and the cell number change is 3.3%.

As to `Cc1occc1C(=O)N1CCN(S(C)(=O)=O)CC1`, the Potency entry was “inactive” and the cell number change was 15.2%.

For the compound `COc1ccc(OC)c(CCNC(=O)Cn2cccc2C(=O)c2ccccc2C)c1`, the Potency entry is “inactive” and the cell number change stood at 3.16%.

Regarding `Cc1cc(-c2ccc(Cl)cc2Cl)c(C#N)c(=O)[nH]1`, the Potency entry was “inactive”.

As to `CCCCc1nnc(NC(=O)CSc2nc(O)c(-c3ccccc3)c(=O)[nH]2)s1`, the Potency entry is “inactive” and the cell number change was -17.7%.

For `O=C(NCc1ccco1)C(c1ccc(F)cc1)N(CC1CCCO1)C(=O)Cn1nnc2ccccc21` (configuration not stated), the Potency entry is “inactive” and the cell number change is -18.6%.

In the case of `Cc1ccc(-n2ncc3c(=O)[nH]c(SCC(=O)N4CCCc5ccccc54)nc32)cc1`, the Potency entry is “inactive”.

Take `COc1ccccc1NC(=O)C(=O)c1cn(CC(=O)N2CCCC2)c2ccccc12`: the Potency entry is “inactive” and the cell number change is 8.26%.

For `O=C(COC(=O)C1CCCN1C(=O)c1cccs1)Nc1ccc2c(c1)OCO2` (configuration not stated), the Potency entry was “inactive” and the cell number change is 11.1%.

With `COC(=O)c1cn(CC(=O)Nc2ccccc2C)c2ccccc12`, the Potency result was “inactive” and the cell number change was 8.8%.

Take `Cn1c(=O)c2sccc2n2c(CCCC(=O)NCc3ccco3)nnc12`: the Potency entry was “inactive” and the cell number change amounted to -10.3%.

In the case of `CC(=O)NC(c1cccs1)c1cc(F)c2cccnc2c1O` (configuration not stated), the Potency is 8.4% and -17.4%.

Consider `Cc1nn(Cc2ccc(Cl)cc2)c(C)c1NC(=O)C1CC=CCC1C(=O)O` (configuration not stated), for which the Potency result is “inactive” and the cell number change is 2.56%.

As to `COc1cc(C(=O)N2CCN(C)CC2)cc(OC)c1OC`, the Potency entry is “inactive” and the cell number change was found to be -9.94%.

As to `CNc1c(NS(=O)(=O)c2cc(OC)ccc2OC)c(=O)oc2ccccc12`, the Potency entry is “inactive” and the cell number change was -19.8%.

Turning to `COc1cc(CO)c(Br)cc1OCC(=O)Nc1ccccc1C`, the Potency result was “inactive” and the cell number change was found to be -15.6%.

Take `Cc1ccc(S(=O)(=O)NC(C)c2ccccc2)cc1[N+](=O)[O-]` (configuration not stated): the Potency entry is “inactive” and the cell number change was found to be -16.5%.

On to `CCCn1c(NC(=O)c2ccco2)nc2ccccc21`, for which the Potency result was “inactive” and the cell number change was found to be -15.8%.

Consider `CCCN1CCc2c(sc(NC(=S)NC(=O)c3ccccc3)c2C#N)C1`, for which the Potency entry is “inactive” and the cell number change is 3.88%.

Turning to `CC(C)n1c(SCC(=O)N2CCCCC2)nc2c1c(=O)n(C)c(=O)n2C`, the Potency was 0.116 µM (active) and the cell number change is -23%.

For the compound `Cc1nn(Cc2ccc(Cl)cc2)c(C)c1NC(=O)CCCn1nc([N+](=O)[O-])c(Cl)c1C`, the Potency entry is “inactive” and the cell number change was -11.8%.

With `N#Cc1ccc(OCc2ccc(C(=O)O)o2)cc1`, the Potency result was “inactive” and the cell number change was -20.7%.

As to `CCOC(=O)COc1ccc(Br)cc1/C=C\c1[nH]c(=O)[nH]c(=O)c1[N+](=O)[O-]`, the Potency is 20.6 µM (active) and the cell number change was -21.8%.
